Values joined by “and” are separate entries in the source; they are usually repeats but may differ in a detail not shown here. Identical values can stand only once. About 79,000 compounds went through this panel and 15% of them were active in at least one assay; those are over-represented in the sample as a whole. Unmarked numbers belong to inactive results. Active and inactive are the calls of the source. Cut-off read from the data, not from the text of the source: active = growth inhibition above about 70%; inactive = the rest.
Key:
[1] = NCI Yeast Anticancer Drug Screen. Data for the rad50 strain (AID 155);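 note: 0% = growth of vehicle-only cultures of the same strain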; settings: S. cerevisiae rad50 strain growth inhibition, stronger effect = higher value; at 50.0 µM unless noted
Method in brief: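 Readout: growth inhibition relative to vehicle-treated cultures. Compound exposure was carried out in a genetically defined yeast strain deficient in DNA damage repair.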

[2] = NCI Yeast Anticancer Drug Screen. Data for the mec2-1 strain (AID 157); settings: S. cerevisiae mec2-1 strain, stronger effect = higher value; at 50.0 µM unless noted
Method in brief: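 Mutant yeast (mec2-1) grown with compound; growth inhibition relative to vehicle control reported.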

[3] = NCI Yeast Anticancer Drug Screen. Data for the sgs1 mgt1 strain (AID 161);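 note: 0% = growth of cultures given vehicle only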; settings: S. cerevisiae sgs1 mgt1 strain, stronger effect = higher value; at 50.0 µM unless noted
Method in brief: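 This yeast growth screen uses a strain with defined DNA-repair lesions; compound-treated growth is compared with vehicle-treated growth.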

[4] = NCI Yeast Anticancer Drug Screen. Data for the cln2 rad14 strain (AID 165);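 note: 0% = growth equal to vehicle treated cultures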; settings: S. cerevisiae cln2 rad14 strain, stronger effect = higher value; at 50.0 µM unless noted
Method in brief: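 Readout is yeast growth inhibition versus vehicle-treated controls, using a strain with cln2 and rad14 alterations exposed to compound.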

[5] = NCI Yeast Anticancer Drug Screen. Data for the bub3 strain (AID 167); settings: S. cerevisiae bub3 mutant strain, stronger effect = higher value; at 50.0 µM unless noted
Method in brief: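 Readout: yeast growth inhibition, expressed relative to vehicle-only wells. The test organism is a mutant strain from a panel with lesions in DNA repair or checkpoint genes.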

[6] = NCI Yeast Anticancer Drug Screen. Data for the mlh1 rad18 strain (AID 175); settings: S. cerevisiae mlh1 rad18 strain growth inhibition, stronger effect = higher value; at 50.0 µM unless noted
Method in brief: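 Genetically defined yeast (DNA repair-deficient) exposed to compounds; growth inhibition determined relative to vehicle.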

Structure (SMILES)	growth inhibition [1]	growth inhibition [2]	growth inhibition [3]	growth inhibition [4]	growth inhibition [5]	growth inhibition [6]
COc1ccccc1NC(=O)C(/C=N/C(=S)NNC(C)=O)=C(/C)O	0.7%	-16.2%	-27%	-5.9%	-12.6%	2.45%
COc1cc2c(cc1OC)C(Cl)C(c1ccc(Br)cc1)=C2Cl (configuration not stated)	36.9%	67.3%	72.5% (active)	48.3%	55.4%	32.8%
c1cnc2c(c1)Oc1nc3ccccc3nc1S2	2.25%	6%	3.9%	35.9%	8.9%	23.1%
O=C1C(Br)=C[C@H]2C3C=CC(Br)(C3=O)[C@@H]12 (some centres not stated)	20.8%	14.9%	14.9%	25.2%	15.6%	23.6%
N#CCc1cccc(Cl)c1Cl (tested in a mixture with another compound)	6.8%	-15.3%	3.55%	-22.4%	14.4%	-7.55%
Cc1cc(-c2cccc3ccccc23)[n+]([O-])cc1C	15.6%	1.15%	17.2%	-16.3%	-24.1%	11.8%
CCSC(SCC)=C1C(=O)N(c2ccccc2)N=C1C	-6.75%	-18.8%	-4.1%	16.2%	8.6%	2.85%
Cc1ccc([N+](=O)[O-])cc1NC(=O)Oc1ccc(Cl)cc1Cl	-5%	8.55%	-10.9%	1%	2.5%	-13.3%
COc1ccc(C=Nc2ccccc2C(=O)O)cc1	0.2%	7.1%	0.65%	-41.9%	24.3%	5.9%
CSc1nc(NC2OC(COC(C)=O)C(OC(C)=O)C(OC(C)=O)C2OC(C)=O)c(N=CC=Nc2c(NC3OC(COC(C)=O)C(OC(C)=O)C(OC(C)=O)C3OC(C)=O)nc(SC)[nH]c2=O)c(=O)[nH]1 (configuration not stated)	-13.8%	-17.7%	-13.8%	-17.7%	6.6%	5.75%
S=c1[nH]nc(-c2ccccc2Cl)o1	-47.9%	-17.7%	-47.8%	-21.2%	-4.75%	-66.2%
NC(=S)/N=C(/c1nc2ccc(Cl)cc2[nH]c1=O)C(O)c1ccccc1Cl (configuration not stated)	-2.85%	-21.8%	-20.2%	4.35%	22.5%	5.75%
[N-]=[N+]=Nc1c(C=O)c(=O)n2c3c(cccc13)CCC2	17.2%	32%	29.2%	31.2%	27.7%	61%
C[N+](C)(CCCCCCCCCC[N+](C)(C)CC(=O)c1ccccc1)CC(=O)c1ccccc1	36.2%	-7.25%	24.7%	-11.8%	0.4%	18.1%
Fc1c(F)c(-c2c(F)c(F)c(S)c(F)c2F)c(F)c(F)c1S	-1.15%	3.75%	21.3%	3.05%	0.7%	-21.9%
N#CC1(C(=O)c2ccccc2)C=Cc2ccccc2N1C(=O)c1ccccc1 (configuration not stated)	-6.85%	16.4%	-0.85%	12.4%	26.2%	-19.2%
ClCCOCCOc1ccc(C2CCCCC2)cc1	12.9% and -1.65%	11.9% and -0.75%	56% and -3.65%	24.1% and -10.8%	28.2% and 31.4%	13.8% and 9.05%
O=C(Nc1ccccc1Cl)c1cc2cc(N=Nc3ccc(Br)cc3)ccc2oc1=O	0.55%	9.75%	-3.8%	9.6%	-7.05%	-3.5%
CCN1CCNC(c2ccccc2)C1(C)C (configuration not stated)	-2.35%	-5.45%	-10%	-15.7%	-5.95%	3.4%

Structure (SMILES)	growth inhibition [1]	growth inhibition [2]	growth inhibition [3]	growth inhibition [4]	growth inhibition [5]	growth inhibition [6]
N#CC(C(=O)NN)C1CCCCC1 (configuration not stated)	-0.85%	-22%	-2.95%	-0.1%	-33.8%	-11.7%
COC(=O)c1c(C)ccc(C)c1Nc1cc(C)ccc1C	-2.65%	-18%	-1.2%	9.55%	5.65%	-15.7%
O=C1OC(=O)C2C3CC(C(Br)C3Br)C12 (configuration not stated)	3.8%	-14.4%	7.8%	-36.5%	-1.2%	21.5%
CC(=O)OC1CC2C3CCc4cc(O)ccc4C3CCC2(C)C1 (configuration not stated)	22.4%	-15.8%	-8%	6.7%	-0.05%	3.2%
O=C(Nc1ccc2c(c1)Cc1c(F)cccc1-2)C(F)(F)F	-4.8%	-16.4%	-3.95%	-7.95%	9.45%	11.2%
COc1cc2ccc(Cc3nccc4cc(OC)c(OC)cc34)cc2cc1OC	98.4% (active)	98.5% (active)	99% (active)	91% (active)	97% (active)	98.2% (active)
CC(=O)C(CCC#N)(CCC#N)C(C)=O	-18.6%	-24.6%	-4.8%	-5.95%	-1.45%	-16.1%
O=c1cc(N2CCOCC2)n2ccccc2n1	-4.4%	-4.15%	8%	-20.6%	-8.35%	8.1%
NCCCc1nonc1C(=O)O	-15.2%	-39.4%	-3.85%	-4.05%	-7.3%	-13.3%
CCc1cc(C(=O)OC/C(C)=N/O)c2ccccc2n1	-18.8%	-0.65%	-10.1%	-18.4%	30.4%	-22.6%
C[N+]1(CC(=O)c2ccc(Cl)cc2)CCOCC1	20.8%	7.45%	10.6%	-20.9%	6.6%	28.1%
COc1ccc(C)cc1NC(=O)Nc1ccccc1F	6.9%	15.2%	6.15%	3.3%	-0.4%	5.15%
Cn1c(NN)nc2ccccc2c1=O	-33.7%	-3.25%	-26.9%	5.55%	-16.9%	-27.8%
O=C1c2ccccc2C(=O)N1CCS(=O)(=O)O	8.65%	18.1%	14.2%	-7.55%	10.2%	9.9%
Nc1ncnc2c1ncn2CC(O)CN(CCO)CCO (configuration not stated)	13.1%	7.95%	-3.7%	8.2%	-10.8%	18.6%
O=c1[nH]cnc2c1ccc1[nH]ncc12	9.45%	0.2%	-3.35%	-42.2%	-1.05%	5.4%
CCOC(=O)c1ccc(NCc2ccc(CNc3ccc(C(=O)OCC)cc3)cc2)cc1	-35.4%	-18.2%	-36.2%	-11.8%	-21.4%	-27%
CCCNC(=O)Cn1c(-c2ccccc2)cc2ccccc21	13.4%	5.5%	16.7%	18.4%	27.9%	-52.8%

— PubChem BioAssay (NCI)
